In PubChem BioAssay (EPA / NIEHS):
Activity calls are given as the source filed them. How the source made its calls: active means hit-call score of the fitted dose curve at least 0.9, where 1 is the maximum; inactive means score below 0.9.

Tests used:
[1] = read-out: Matrix Metallopeptidase 1 (MMP1), MMP1 (gene 4312); assay: BSK_MyoF_MMP1: BioMAP Diversity Plus: MyoF Assay for Matrix Metallopeptidase 1 (MMP1) Biomarker Activity (AID 2284268); settings: primary human lung fibroblasts
Procedure, shortened: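 ELISA readout of MMP1 in primary human lung fibroblast cultures, 24 h post-dosing. Gain of signal versus DMSO vehicle control defines activity. Parallel SRB staining (0.1% after 10% TCA fixation, 560 nm) flags overt cytotoxicity.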

[2] = read-out: TIMP metallopeptidase inhibitor 1 (TIMP1), TIMP1 (gene 7076); assay: BSK_MyoF_TIMP1: BioMAP Diversity Plus: MyoF Assay for TIMP metallopeptidase inhibitor 1 (TIMP1) Biomarker Activity (AID 2284269); settings: primary human lung fibroblasts
Procedure, shortened: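 Primary human lung fibroblasts, MyoF multiplex system; chemical exposure 24 h; TIMP-1 by ELISA; positive fitting direction vs DMSO control.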

Q: `CCOP(=O)(OCC)OC(=CCl)c1ccc(Cl)cc1Cl` was tested. Which AC50 [1] did it give?
A: Its AC50 is 31.7 µM (active).

Q: And the outcome [2]?
A: Its outcome is “inactive”.

Q: Which results are given for `CCC(C)(C#N)N=NC(C)(C#N)CC` (stereo not given)?
A: outcome [1]: inactive; outcome [2]: inactive

Q: With `Cc1ccccc1OP(=O)(Oc1ccccc1C)Oc1ccccc1C` as the molecule, how does the outcome [1] read?
A: The outcome was “inactive”.

Q: What about the AC50 [2] of the same molecule?
A: Its AC50 is 20 µM (active).

Q: With `N#CCCC(Br)(C#N)CBr` (stereo not given) as the molecule, how does the outcome [1] read?
A: The outcome was “inactive”.

Q: What about the AC50 [2] of the same molecule?
A: The AC50 was 20 µM (active).

Q: Which outcome [1] does the source give for `Cc1cccc(OP(=O)(Oc2cccc(C)c2)Oc2cccc(C)c2)c1` here?
A: Its outcome is “inactive”.

Q: What about the outcome [2] of the same molecule?
A: Its outcome is “inactive”.

Q: How did the AC50 [1] turn out when `Oc1c(Br)cc(Br)cc1Br` was run?
A: Its AC50 is 12.4 µM (active).

Q: What about the outcome [2] of the same molecule?
A: Its outcome is “inactive”.

Q: How did the outcome [1] turn out when `Nc1ccc(N)cc1` was run?
A: The outcome was “inactive”.

Q: What about the outcome [2] of the same molecule?
A: Its outcome is “inactive”.

Q: For `CC(C=O)Cc1ccc2c(c1)OCO2` (stereo not given), which outcome [1] is on record?
A: Its outcome is “inactive”.

Q: What about the outcome [2] of the same molecule?
A: Its outcome is “inactive”.

Q: With `CCOP(=S)(OCC)OP(=S)(OCC)OCC` as the molecule, how does the outcome [1] read?
A: The outcome was “inactive”.

Q: What about the outcome [2] of the same molecule?
A: Its outcome is “inactive”.

Q: Which results are given for `Cc1ccc(OP(=O)(Oc2ccc(C)cc2C)Oc2ccc(C)cc2C)c(C)c1`?
A: AC50 [1]: 5.97 µM (active); outcome [2]: inactive

Q: For `Cc1cc(Cl)ccc1N`, which outcome [1] is on record?
A: The outcome was “inactive”.

Q: What about the outcome [2] of the same molecule?
A: The outcome was “inactive”.

Q: What does the source list for `C=CC(Cl)CCl` (stereo not given)?
A: outcome [1]: inactive; AC50 [2]: 0.061 µM (active)

Q: How did the AC50 [1] turn out when `c1ccc(-c2cccc(-c3ccccc3)c2)cc1` was run?
A: Its AC50 is 8.44 µM (active).

Q: What about the outcome [2] of the same molecule?
A: The outcome was “inactive”.

Q: How did the outcome [1] turn out when `Nc1c(Oc2ccccc2)cc(O)c2c1C(=O)c1ccccc1C2=O` was run?
A: The outcome was “inactive”.

Q: What about the outcome [2] of the same molecule?
A: Its outcome is “inactive”.

Q: For `O=S(=O)(c1ccc(Cl)cc1)c1cc(Cl)c(Cl)cc1Cl`, which AC50 [1] is on record?
A: Its AC50 is 20 µM (active).

Q: What about the outcome [2] of the same molecule?
A: Its outcome is “inactive”.

Q: For `OC(Cc1ccccc1Cl)(Cn1cncn1)C1(Cl)CC1` (stereo not given), which outcome [1] is on record?
A: The outcome was “inactive”.

Q: And the outcome [2]?
A: Its outcome is “inactive”.

Q: With `[Cl][Sn]([c]1ccccc1)([c]1ccccc1)[c]1ccccc1` as the molecule, how does the AC50 [1] read?
A: Its AC50 is 0.423 µM (active).

Q: What about the AC50 [2] of the same molecule?
A: Its AC50 is 0.355 µM (active).

Q: Which results are given for `O=C(CCl)NCO`?
A: outcome [1]: inactive; outcome [2]: inactive

Q: Which results are given for `NC(=O)CCl`?
A: outcome [1]: inactive; outcome [2]: inactive

Q: With `Cc1cc(Cl)ccc1OC(C)C(=O)O` (stereo not given) as the molecule, how does the outcome [1] read?
A: Its outcome is “inactive”.

Q: And the outcome [2]?
A: The outcome was “inactive”.
